Source: PubChem BioAssay (NCATS)
Results filed as inconclusive are left out. Activity calls are given as the source filed them. Unless noted, calls follow the shape of the dose curve; as a rule, active = well fitted curve in the direction sought with a large enough effect; inconclusive = small, poorly fitted or top-dose-only effect, or another doubt; inactive = no such curve, though single readings can be large; an effect the other way counts as inactive or inconclusive.

Tests used:
[1] = High Content Imaging Cell-Based qHTS for Inhibitors of the mTORC1 Signaling Pathway in MEF Cells (AID 2667); also: potency is read from the fitted curve at half-maximal effect
How it was run: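 Read-out is the share of phospho-rpS6-positive cells per well, from Hoechst-normalized Alexa-488 Ser235/236 staining imaged on IN Cell. Cells: WT Tsc2-expressing Tsc2-/-, p53-/- MEFs exposed to compound for 24 hrs.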

[2] = Cytometry Cell-Based qHTS for Inhibitors of the mTORC1 Signaling Pathway in MEF cells (AID 2668); also: potency is read from the fitted curve at half-maximal effect
How it was run: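 Phospho-rpS6 (Ser235/236) immunofluorescence over PI signal, scored as % positive cells using thresholds from 7.5 nM rapamycin and DMSO wells, after 24 h compound exposure of WT-Tsc2-rescued Tsc2-/-, p53-/- MEFs. PI cell count recorded for viability.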

[3] = Validation screen for small molecules that induce DNA re-replication in MCF 10A normal breast cells (AID 463097); also: nearly all actives have a fitted effect of over 60% in size; also: potency is read from the fitted curve at half-maximal effect
How it was run: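 Read-out is Hoechst total nuclear intensity by fluorescence scanning imager, flagging increased high-DNA-content nuclei. Compounds were incubated with MCF 10A cells for 48 hr (37 C, 5% CO2) before 40 min staining.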

[4] = biological target: DNA polymerase III PolC-type (Bacillus subtilis (strain 168)) (UniProt P13267); test: qHTS Validation Assay for the Inhibitors of DNA Replication in Gram-Positive Bacteria (AID 485295); also: potency is read from the fitted curve at half-maximal effect
How it was run: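 Double-stranded DNA product detected by PicoGreen fluorescence after EDTA quench. Compound incubated with B. subtilis holoenzyme (PolC, beta subunit, SSB, primase) before substrate addition; primed replication of M13Gori with dNTPs and NTPs at room temperature; DMSO defines 0% inhibition.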

[5] = biological target: Beta-2 adrenergic receptor (Homo sapiens) (UniProt P07550); test: qHTS validation assay of beta-arrestin-biased ligands of beta2-adrenergic receptor (AID 485366)
How it was run: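 Screening used a titration range of up to 46 microM in a beta-arrestin recruitment Tango luciferase assay. Cells in 1% FBS medium were treated 18 hr at 37 degrees C, and luminescence was normalized to %Activity.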

[6] = biological target: ATP-dependent 6-phosphofructokinase (Trypanosoma brucei brucei) (UniProt O15648); test: qHTS Validation Assay to Find Inhibitors of T. brucei phosphofructokinase (AID 485368); also: potency is read from the fitted curve at half-maximal effect
How it was run: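 PFK-generated ADP was measured after 45 min at room temperature using ADP-Glo. The reaction contained 0.5 mM F6P and 0.1 mM ATP.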

[7] = Quantitative high throughput screen for delayed death inhibitors of the malarial parasite plastid, 96 hour incubation (AID 488745); also: nearly all actives have a fitted effect of over 70% in size; also: potency is read from the fitted curve at half-maximal effect
How it was run: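 Readout is firefly luciferase luminescence from an integrated reporter in P. falciparum; lower signal marks inhibited growth. Cultures at 2% hematocrit and 0.1% parasitemia were treated with compound across two generations (96 h, 37 C, 5% CO2).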

[8] = biological target: Ubiquitin carboxyl-terminal hydrolase 2 (Homo sapiens) (UniProt O75604); test: qHTS Validation Assay for Inhibitors of Ubiquitin-specific Protease USP2a Using CHOP2 as the Reporter (AID 463106)
How it was run: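 Fluorescence read-out at Ex 485nm/Em 531nm after 60min RT, following addition of 25nM Ub-CHOP2 plus 25nM reporter substrate to USP2 core (10nM) pretreated 30min with compound. Data normalized to NEM full inhibition; concentration-response curves fitted.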

[9] = biological target: Tumor susceptibility gene 101 protein (Homo sapiens) (UniProt Q99816); test: qHTS Validation Assay for Iinhibitors of HIV-1 Budding by Blocking the Interaction of PTAP/TSG101 (AID 485342; calls by dose curve)
How it was run: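 Fluorescence polarization of 50 nM FITC-PTAP peptide bound to 10 uM Tsg101 binding domain was read after 20 min room-temperature incubation with compounds, in 10 mM HEPES pH 7.5, 0.15 M NaCl, 0.01% Tween 20.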

[10] = qHTS Validation Assay to Find Inhibitors of Chronic Active B-Cell Receptor Signaling (AID 485345; active = well fitted curve in the direction sought with a large enough effect in the main read-out, with a control signal flat, not every such curve was filed as active; also: potency is read from the fitted curve at half-maximal effect)
How it was run: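 TMD8 ABC-DLBCL cells stably carrying doxycycline-inducible IkappaBalpha–green luciferase fusion plus unfused red luciferase; compounds 46 uM to 3 nM, 4 h at 37C with doxycycline. Corrected green/red luminescence ratio normalized to 10 uM MG-132 and basal cell wells; curves fitted.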

Measured: Potency

Chain of Ubiquitin carboxyl-terminal hydrolase 2 (Homo sapiens) (O75604 whole entry, looked up): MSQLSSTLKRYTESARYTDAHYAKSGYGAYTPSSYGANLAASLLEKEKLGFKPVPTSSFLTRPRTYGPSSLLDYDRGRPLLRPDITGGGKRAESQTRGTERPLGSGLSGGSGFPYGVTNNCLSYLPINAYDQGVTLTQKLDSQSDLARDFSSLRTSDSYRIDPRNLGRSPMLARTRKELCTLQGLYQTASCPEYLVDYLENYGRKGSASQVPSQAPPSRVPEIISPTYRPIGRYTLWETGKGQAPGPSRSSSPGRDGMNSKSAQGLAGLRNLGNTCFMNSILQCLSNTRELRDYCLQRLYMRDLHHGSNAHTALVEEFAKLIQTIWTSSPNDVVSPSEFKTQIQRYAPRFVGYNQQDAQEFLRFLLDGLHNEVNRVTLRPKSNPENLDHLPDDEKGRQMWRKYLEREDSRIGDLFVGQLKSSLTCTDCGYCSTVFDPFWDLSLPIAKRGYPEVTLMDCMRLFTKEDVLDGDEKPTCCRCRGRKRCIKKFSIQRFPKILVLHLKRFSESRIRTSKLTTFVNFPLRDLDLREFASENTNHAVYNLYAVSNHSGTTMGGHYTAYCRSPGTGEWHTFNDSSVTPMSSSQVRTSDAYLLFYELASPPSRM
Chain of Beta-2 adrenergic receptor (Homo sapiens) (P07550 whole entry, looked up): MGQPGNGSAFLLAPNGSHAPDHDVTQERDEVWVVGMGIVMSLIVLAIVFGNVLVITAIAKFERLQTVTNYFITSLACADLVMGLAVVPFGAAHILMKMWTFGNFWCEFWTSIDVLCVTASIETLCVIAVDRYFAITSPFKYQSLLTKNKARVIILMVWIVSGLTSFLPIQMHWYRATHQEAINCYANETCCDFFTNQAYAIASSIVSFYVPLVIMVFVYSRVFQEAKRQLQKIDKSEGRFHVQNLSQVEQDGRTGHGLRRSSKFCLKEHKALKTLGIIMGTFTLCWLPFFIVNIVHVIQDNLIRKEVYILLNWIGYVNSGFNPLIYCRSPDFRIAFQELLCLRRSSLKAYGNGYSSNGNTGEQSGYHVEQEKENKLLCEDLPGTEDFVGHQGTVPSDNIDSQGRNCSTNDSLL
Chain of Tumor susceptibility gene 101 protein (Homo sapiens) (Q99816 whole entry, looked up, the tested form may be a part): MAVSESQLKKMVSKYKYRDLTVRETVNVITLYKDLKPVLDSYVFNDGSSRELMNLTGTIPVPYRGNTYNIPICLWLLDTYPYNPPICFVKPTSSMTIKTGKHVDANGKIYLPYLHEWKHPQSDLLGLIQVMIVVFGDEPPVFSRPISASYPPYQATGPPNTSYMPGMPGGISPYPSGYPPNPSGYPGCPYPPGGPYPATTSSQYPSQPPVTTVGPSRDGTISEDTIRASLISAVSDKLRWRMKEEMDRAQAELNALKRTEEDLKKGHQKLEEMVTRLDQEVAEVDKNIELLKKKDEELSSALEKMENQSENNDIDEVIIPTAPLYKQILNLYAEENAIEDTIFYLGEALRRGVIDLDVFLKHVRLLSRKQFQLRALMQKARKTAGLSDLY
Chain of ATP-dependent 6-phosphofructokinase (Trypanosoma brucei brucei) (O15648 whole entry, looked up): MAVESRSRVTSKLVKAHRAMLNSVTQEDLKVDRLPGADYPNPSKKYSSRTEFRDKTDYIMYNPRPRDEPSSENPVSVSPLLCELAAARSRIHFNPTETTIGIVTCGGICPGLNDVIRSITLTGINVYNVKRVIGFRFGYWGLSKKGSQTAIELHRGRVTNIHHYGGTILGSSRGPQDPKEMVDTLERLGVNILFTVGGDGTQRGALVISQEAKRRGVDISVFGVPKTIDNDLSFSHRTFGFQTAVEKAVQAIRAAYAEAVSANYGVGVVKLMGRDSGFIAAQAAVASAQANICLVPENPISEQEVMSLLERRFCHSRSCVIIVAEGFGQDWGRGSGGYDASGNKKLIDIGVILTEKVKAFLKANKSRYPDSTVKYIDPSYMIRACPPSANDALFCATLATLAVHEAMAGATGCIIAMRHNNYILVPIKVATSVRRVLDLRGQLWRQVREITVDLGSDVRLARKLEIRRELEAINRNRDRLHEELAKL
Chain of DNA polymerase III PolC-type (Bacillus subtilis (strain 168)) (P13267 whole entry, looked up): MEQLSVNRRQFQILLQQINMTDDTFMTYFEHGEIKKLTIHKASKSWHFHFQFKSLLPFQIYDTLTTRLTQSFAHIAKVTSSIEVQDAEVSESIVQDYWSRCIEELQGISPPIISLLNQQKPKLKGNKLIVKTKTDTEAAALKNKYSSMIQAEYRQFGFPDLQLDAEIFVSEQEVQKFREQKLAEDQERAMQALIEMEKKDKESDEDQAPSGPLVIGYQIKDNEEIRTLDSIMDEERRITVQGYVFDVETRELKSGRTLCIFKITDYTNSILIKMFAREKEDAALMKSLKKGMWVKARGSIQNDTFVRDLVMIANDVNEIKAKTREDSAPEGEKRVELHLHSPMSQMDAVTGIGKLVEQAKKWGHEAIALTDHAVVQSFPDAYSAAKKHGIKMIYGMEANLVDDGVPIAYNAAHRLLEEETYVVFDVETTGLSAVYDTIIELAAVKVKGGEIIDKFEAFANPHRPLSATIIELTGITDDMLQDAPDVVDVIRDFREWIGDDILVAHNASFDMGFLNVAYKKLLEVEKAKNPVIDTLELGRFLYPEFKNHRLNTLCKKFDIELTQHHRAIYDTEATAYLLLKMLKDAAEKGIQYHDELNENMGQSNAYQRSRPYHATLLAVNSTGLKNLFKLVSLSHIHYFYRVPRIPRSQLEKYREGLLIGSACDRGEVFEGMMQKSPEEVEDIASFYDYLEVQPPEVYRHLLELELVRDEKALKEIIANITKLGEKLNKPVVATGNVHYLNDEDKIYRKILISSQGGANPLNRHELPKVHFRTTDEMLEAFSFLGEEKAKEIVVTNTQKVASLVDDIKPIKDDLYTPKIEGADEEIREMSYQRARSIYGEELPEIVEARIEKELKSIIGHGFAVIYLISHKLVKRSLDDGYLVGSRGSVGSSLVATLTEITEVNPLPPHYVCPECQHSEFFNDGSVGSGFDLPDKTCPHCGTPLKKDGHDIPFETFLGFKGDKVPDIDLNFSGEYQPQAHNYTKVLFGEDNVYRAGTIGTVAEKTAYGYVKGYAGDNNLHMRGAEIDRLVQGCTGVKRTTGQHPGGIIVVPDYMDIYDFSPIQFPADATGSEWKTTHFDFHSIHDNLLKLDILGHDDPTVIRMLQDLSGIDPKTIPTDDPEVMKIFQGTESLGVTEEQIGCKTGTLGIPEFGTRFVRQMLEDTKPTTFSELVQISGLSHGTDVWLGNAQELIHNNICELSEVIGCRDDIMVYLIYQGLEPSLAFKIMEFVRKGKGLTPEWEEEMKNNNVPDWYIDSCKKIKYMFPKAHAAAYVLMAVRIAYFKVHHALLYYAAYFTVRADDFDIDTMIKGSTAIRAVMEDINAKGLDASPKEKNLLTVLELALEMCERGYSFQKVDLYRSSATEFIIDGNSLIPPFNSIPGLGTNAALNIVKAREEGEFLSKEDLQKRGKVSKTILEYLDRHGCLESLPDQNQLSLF

OCCN(CCO)c1nc(N2CCCCC2)c2nc(N(CCO)CCO)nc(N3CCCCC3)c2n1
inactive: [1] | [2] | [4] | [5] | [6]
active: [3] 12.6 µM | [7] 10.4 µM

Cn1ccc2cc3c(cc21)CCN3C(=O)Nc1cccnc1
inactive: [1] | [2] | [3] | [8] | [4] | [9] | [5]

Cn1c(=O)c2[nH]cnc2n(C)c1=O
inactive: [1] | [2] | [3] | [8] | [4] | [9] | [5] | [7]

CC(C)Cc1ccc(C(C)C(=O)O)cc1 (stereo not drawn)
inactive: [1] | [2] | [3] | [4] | [9] | [10] | [5] | [6] | [7]

O=c1c(-c2ccc(O)cc2)coc2cc(O)cc(O)c12
inactive: [1] | [2] | [3] | [8] | [4] | [9] | [5] | [6]

CC(CCc1ccc(O)cc1)NCCc1ccc(O)c(O)c1 (stereo not drawn)
active: [7] 5.86 µM
inactive: [1] | [2] | [8] | [4] | [9] | [10] | [5] | [6]

CN1C(C(=O)Nc2ccccn2)=C(O)c2ccccc2S1(=O)=O
inactive: [1] | [2] | [3] | [8] | [4] | [9] | [5] | [7]

CCc1cccc2c3c([nH]c12)C(CC)(CC(=O)O)OCC3 (stereo not drawn)
inactive: [1] | [2] | [3] | [8] | [4] | [9] | [10] | [5] | [7]

O=c1c(O)c(-c2ccc(O)c(O)c2)oc2cc(O)cc(O)c12
inactive: [1] | [2] | [3] | [9] | [5]

COc1ccccc1OCC(O)CN1CCN(CC(=O)Nc2c(C)cccc2C)CC1 (stereo not drawn)
inactive: [1] | [2] | [3] | [8] | [4] | [9] | [5] | [6] | [7]

COc1cc2nc(N(C)CCCNC(=O)C3CCCO3)nc(N)c2cc1OC (stereo not drawn)
inactive: [1] | [2] | [8] | [4] | [9] | [10] | [5]

CC(C)NCC(O)COc1ccc(CCOCC2CC2)cc1 (stereo not drawn)
inactive: [1] | [2] | [3] | [8] | [4] | [9] | [10] | [6]

CN1CCN2c3ccccc3Cc3ccccc3C2C1 (stereo not drawn)
inactive: [1] | [2] | [3] | [8] | [4] | [9] | [10] | [5] | [7]

NC12CC3CC(CC(C3)C1)C2
inactive: [1] | [2] | [3] | [8] | [4] | [9] | [10] | [5] | [7]

O=C(Nc1ccc([N+](=O)[O-])cc1Cl)c1cc(Cl)ccc1O
inactive: [8] | [4] | [9] | [5] | [6]
active: [1] 2.07 µM | [2] 1.17 µM | [3] 0.316 µM

Cn1cnc2c1c(=O)[nH]c(=O)n2C
inactive: [1] | [2] | [3] | [8] | [4] | [9] | [5] | [7]

COc1ccc(C2CNC(=O)C2)cc1OC1CCCC1 (stereo not drawn)
inactive: [1] | [2] | [3] | [8] | [4] | [9] | [5] | [6] | [7]

CCN1CCCC1CNC(=O)c1cc(S(=O)(=O)CC)c(N)cc1OC (stereo not drawn)
inactive: [1] | [2] | [8] | [4] | [9] | [10] | [5] | [6]

O=C1Cc2cc(CCN3CCN(c4nsc5ccccc45)CC3)c(Cl)cc2N1
inactive: [1] | [2] | [8] | [4] | [9] | [5] | [6]

Cc1cn([C@H]2C[C@H](N=[N+]=[N-])[C@@H](CO)O2)c(=O)[nH]c1=O
inactive: [1] | [2] | [8] | [4] | [9] | [10] | [5]

O=C1N(c2ccccc2)c2ccccc2C1(Cc1ccncc1)Cc1ccncc1
inactive: [1] | [2] | [3] | [8] | [4] | [9] | [5]

Nc1c2c(nc3ccccc13)CCCC2
inactive: [1] | [2] | [3] | [8] | [4] | [9] | [10] | [6]

CN1CCC(=C2c3ccccc3C=Cc3ccccc32)CC1
inactive: [1] | [3] | [8] | [4] | [9] | [10] | [5] | [6]

COc1cc2nc(N3CCN(C(=O)C4COc5ccccc5O4)CC3)nc(N)c2cc1OC (stereo not drawn)
active: [2] 11.7 µM | [7] 3.29 µM
inactive: [8] | [4] | [9] | [5] | [6]

Fc1ccc([C@@H]2CCNC[C@H]2COc2ccc3c(c2)OCO3)cc1
inactive: [3] | [8] | [4] | [9] | [5]

CN1CCN(CCCN2c3ccccc3Sc3ccc(Cl)cc32)CC1
inactive: [8] | [4] | [9] | [5]

CCCCc1oc2ccccc2c1C(=O)c1cc(I)c(OCCN(CC)CC)c(I)c1
inactive: [8] | [4] | [9] | [10] | [5]
active: [1] 13.1 µM | [7] 8.28 µM

O=C1c2c(O)ccc(O)c2C(=O)c2c(NCCNCCO)ccc(NCCNCCO)c21
inactive: [1] | [3] | [9] | [5]
active: [4] 1.5 µM | [7] 1.31 µM

O=C(c1ccc(OCCN2CCCCC2)cc1)c1c(-c2ccc(O)cc2)sc2cc(O)ccc12
active: [3] 11.2 µM | [10] 20.6 µM
inactive: [8] | [4] | [9] | [5]

CCCNCC(O)COc1ccccc1C(=O)CCc1ccccc1 (stereo not drawn)
inactive: [3] | [8] | [4] | [9] | [5] | [6]
active: [1] 16.5 µM | [7] 2.62 µM

COc1cc2c(c(OC)c1OC)-c1ccc(OC)c(=O)cc1[C@@H](NC(C)=O)CC2
inactive: [1] | [2] | [8] | [4] | [9] | [5] | [7]

NC(CO)C(=O)NNCc1ccc(O)c(O)c1O (stereo not drawn)
inactive: [3] | [8] | [4] | [9] | [10] | [5] | [7]

COc1ccc2c(c1)c(CC(=O)O)c(C)n2C(=O)c1ccc(Cl)cc1
inactive: [1] | [3] | [8] | [4] | [9] | [10] | [5] | [6] | [7]

COc1ccccc1N1CCN(CC(O)COc2cccc3ccccc23)CC1 (stereo not drawn)
inactive: [8] | [4] | [9] | [5] | [6] | [7]

Clc1ccc2c(c1)C(N1CCNCC1)=Nc1ccccc1O2
inactive: [3] | [8] | [4] | [9] | [5]

CN(C)CCC=C1c2ccccc2C=Cc2ccccc21
inactive: [3] | [8] | [4] | [9] | [5] | [6]

COc1ccc(CCN(C)CCCC(C#N)(c2ccc(OC)c(OC)c2)C(C)C)cc1OC (stereo not drawn)
inactive: [2] | [3] | [4] | [9] | [5]

COc1cc2nc(N3CCN(C(=O)c4ccco4)CC3)nc(N)c2cc1OC
inactive: [4] | [9] | [10] | [5] | [6]
active: [3] 15.8 µM

COc1ccccc1OCCNCC(O)COc1cccc2[nH]c3ccccc3c12 (stereo not drawn)
inactive: [8] | [4] | [9]

N[C@@H](Cc1c[nH]c2ccc(O)cc12)C(=O)O
inactive: [3] | [8] | [4] | [9] | [5]

COC(=O)Nc1nc2ccc(C(=O)c3cccs3)cc2[nH]1
inactive: [1] | [8] | [4] | [9] | [5]
active: [3] 0.158 µM

CCOC(=O)Nc1ccc(NCc2ccc(F)cc2)nc1N
inactive: [1] | [2] | [8] | [4] | [5]

C[C@](N)(Cc1ccc(O)c(O)c1)C(=O)O
inactive: [3] | [8] | [4] | [9] | [10] | [5] | [7]
active: [6] 9.53 µM

CN(C)C(=O)C(CCN1CCC(O)(c2ccc(Cl)cc2)CC1)(c1ccccc1)c1ccccc1
inactive: [8] | [4] | [9] | [5] | [6]

OCCN1CCN(CCCN2c3ccccc3Sc3ccc(C(F)(F)F)cc32)CC1
inactive: [8] | [4] | [9] | [5]

CNCCCC12CCC(c3ccccc31)c1ccccc12
inactive: [3] | [8] | [4] | [9] | [5] | [6]
active: [1] 0.521 µM

CC#C[C@]1(O)CC[C@H]2[C@@H]3CCC4=CC(=O)CCC4=C3[C@@H](c3ccc(N(C)C)cc3)C[C@@]21C
inactive: [8] | [4] | [9] | [5]
active: [1] 11.7 µM

O=C(CCCN1CCC(O)(c2ccc(Cl)cc2)CC1)c1ccc(F)cc1
active: [1] 23.3 µM | [7] 7.38 µM
inactive: [3] | [8] | [4] | [9] | [10] | [5]

O=c1[nH]cc(F)c(=O)[nH]1
inactive: [1] | [3] | [8] | [4] | [9] | [10] | [5]

CN(C)CCCN1c2ccccc2CCc2ccc(Cl)cc21
active: [7] 3.29 µM
inactive: [3] | [8] | [4] | [9] | [5]

CN(C)CCOC(c1ccccc1)c1ccccc1
inactive: [1] | [3] | [8] | [9] | [10] | [5] | [7]

CC(C)NCC(O)c1ccc(O)c(O)c1 (stereo not drawn)
active: [2] 13.1 µM
inactive: [3] | [8] | [4] | [9] | [10] | [7]

CC12CC3CC(C)(C1)CC(N)(C3)C2
inactive: [1] | [3] | [8] | [4] | [9] | [10] | [5] | [6] | [7]
